hgDAF-12 ag = activates the H. glycines DAF-12 receptor ligand-binding domain; activation, % at 6.8 µM; HEK293 GAL4-hgDAF12 UAS-luciferase reporter, agonist luminescence; normalized to butyrate control; actives 1.8% (n = 370,000); AID 687014;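 active = activation above a cutoff set at the mean of all screened compounds plus 3 SD, cut at about 10% in these data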;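 note: 0% = DMSO wells and 100% = sodium butyrate wells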
DAX1 inh-1 = inhibitors of human orphan nuclear receptor DAX1 (NR0B1); inhibition, % at 6.75 µM; actives 0.99% (n = 340,000); P51843; AID 504766; HEK293 Gal4-DAX1 luciferase reporter, luminescence;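 active = inhibition above the mean over all tested compounds plus 3 SD, cut at about 4.2% in these data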;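 note: 0% = DAX1-transfected cells with DMSO and 100% = empty-vector control cells with DMSO; inhibition shows as a rise in luminescence from relieved DAX1 repression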
Target sequence (P51843 207-470 limits assumed): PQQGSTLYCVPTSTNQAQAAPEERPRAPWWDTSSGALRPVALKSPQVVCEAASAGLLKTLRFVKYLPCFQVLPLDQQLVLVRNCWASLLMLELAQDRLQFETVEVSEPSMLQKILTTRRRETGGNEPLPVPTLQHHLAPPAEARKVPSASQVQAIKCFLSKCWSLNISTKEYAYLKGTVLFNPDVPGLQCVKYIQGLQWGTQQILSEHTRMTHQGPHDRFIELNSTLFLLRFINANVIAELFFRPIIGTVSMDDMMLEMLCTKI
ssDAF-12 act = S. stercoralis DAF-12 activation, primary screen | HEK293 ssDAF-12/GRIP1 lit1-tk-luc reporter, luminescence; % of 3 µM dafachronic acid response | activation, % at 6.8 µM | actives 1% (n = 370,000) | AID 652126;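 active = activation above the mean over all tested compounds plus 3 SD, cut at about 0.9% in these data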;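 note: 0% = DMSO-only wells and 100% = 3 µM delta7-dafachronic acid wells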
hcDAF-12 act = activators of H. contortus DAF-12 nuclear receptor | HEK293 hcDAF-12 lit1-tk-luc reporter, luminescence; 0% DMSO, 100% Δ7-dafachronic acid | activation, % at 6.8 µM | actives 1.4% (n = 370,000);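 active = activation above the mean of all tested compounds plus 3 SD, cut at about 5.5% in these data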;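 note: 100% = response to 3 µM Δ7-dafachronic acid high control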
AHR act = activators of human aryl hydrocarbon receptor | P35869 | AHR-responsive luciferase reporter cells, luminescence | activation, % at 5 µM | actives 2.5% (n = 320,000) | AID 2796; in the data active = activation above about 47%;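 note: 0% = vehicle wells and 100% = reference agonist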
DAX1 inh-2 = blocks DAX1 repression of SF-1 activated StAR promoter | HEK293T StAR-luciferase reporter, SF-1/DAX-1 repression relief | inhibition, % at 6.8 µM | actives 1.1% (n = 370,000) | AID 652010;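 active = inhibition above the mean over all tested compounds plus 3 SD, cut at about 3.6% in these data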;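 note: 0% = DAX-1 cells with DMSO and 100% = cells lacking DAX-1 with DMSO; higher inhibition means more luminescence from relief of DAX-1 repression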
* marks the source's active call; other numbers are inactive results. A selection: hits, their analogues and other compounds. The true share with any hit is near 5.7%.

Results for COc1cc(/C=C/c2nc3ccccc3c(=O)[nH]2)ccc1OC(F)F ?
hgDAF-12 ag: 6; DAX1 inh-1: 4; ssDAF-12 act: -1; hcDAF-12 act: 2; AHR act: 3; DAX1 inh-2: 1

What do the screens show for `O=C1c2ccccc2C(=O)c2cc(NC(=O)C3CC3)ccc21`?
hgDAF-12 ag: 7; DAX1 inh-1: 3; ssDAF-12 act: -1; hcDAF-12 act: 5; AHR act: 168*; DAX1 inh-2: 2

Results for COC(=O)C1CCN(c2nc3ccccc3nc2C(C#N)C(=O)OCC(C)C)CC1 (configuration not stated) ?
hgDAF-12 ag: 2; DAX1 inh-1: -1; ssDAF-12 act: -1; hcDAF-12 act: 0; AHR act: -3; DAX1 inh-2: -1

How did Cc1cc(/C=C2/C(=O)N(C)C(=S)N2C)ccc1N1CCCC1 do in these assays?
hgDAF-12 ag: 2; DAX1 inh-1: 0; ssDAF-12 act: 0; hcDAF-12 act: 4; AHR act: 63*; DAX1 inh-2: 1

Results for O=P(C1=C(N2CCOCC2)/C(=C\c2ccccc2)CC1)(N1CCOCC1)N1CCOCC1 ?
hgDAF-12 ag: 0; DAX1 inh-1: 0; ssDAF-12 act: -2; hcDAF-12 act: 6.5*; AHR act: 1; DAX1 inh-2: -1

How did O=C(NNC(=O)c1cccs1)c1cccc(F)c1 do in these assays?
hgDAF-12 ag: -2; DAX1 inh-1: -1; ssDAF-12 act: 1.3*; hcDAF-12 act: 2; AHR act: -1; DAX1 inh-2: 1

Results for NC(=O)c1cnn(-c2cc(Oc3ccccc3)ncn2)c1N ?
hgDAF-12 ag: 9; DAX1 inh-1: 2; ssDAF-12 act: 0; hcDAF-12 act: 2; AHR act: 0; DAX1 inh-2: 3.7*

How did COC(=O)c1ccc(NC(=S)N2CCN(CCO)CC2)cc1 do in these assays?
hgDAF-12 ag: 0; DAX1 inh-1: -1; ssDAF-12 act: -2; hcDAF-12 act: -3; AHR act: 3; DAX1 inh-2: 0

Results for COc1ccc(C(=O)NCCC2=CCCCC2)cc1OC ?
hgDAF-12 ag: 4; DAX1 inh-1: 1; ssDAF-12 act: 0; hcDAF-12 act: 2; AHR act: 15; DAX1 inh-2: 2

What do the screens show for `COc1ccccc1C(=O)NCCCNc1ccc([N+](=O)[O-])cc1`?
hgDAF-12 ag: -1; DAX1 inh-1: 3; ssDAF-12 act: -1; hcDAF-12 act: -1; AHR act: -3; DAX1 inh-2: 0

What do the screens show for `CC(C)C(=O)Nc1cccc(-c2cnc3ccccc3n2)c1`?
hgDAF-12 ag: 3; DAX1 inh-1: 0; ssDAF-12 act: -1; hcDAF-12 act: -2; AHR act: -2; DAX1 inh-2: 1

Results for CC(=O)N1CCC(=NNc2nc3ccccc3s2)CC1 ?
hgDAF-12 ag: 7; DAX1 inh-1: 0; ssDAF-12 act: 1; hcDAF-12 act: 6.5*; AHR act: 40; DAX1 inh-2: 1

What do the screens show for `O=C(COc1ccccc1F)N/N=C1\CCCc2ccccc21`?
hgDAF-12 ag: 10; DAX1 inh-1: 1; ssDAF-12 act: 0; hcDAF-12 act: 5.8*; AHR act: 15; DAX1 inh-2: 2

How did O=C(CC1C[C@H](C(=O)N2CCOCC2)[C@@]2(CCC3CCCC3)c3[nH]c4ccccc4c3CCN2C1=O)NCC12CC3CC(CC(C3)C1)C2 (some centres not stated) do in these assays?
hgDAF-12 ag: 0; DAX1 inh-1: 0; ssDAF-12 act: -1; hcDAF-12 act: -1; AHR act: -1; DAX1 inh-2: -1

What do the screens show for `COc1cc2c(cc1OC)/C(=C/C(C)=O)OC2`?
hgDAF-12 ag: -1; ssDAF-12 act: -1; hcDAF-12 act: -2; DAX1 inh-2: 1

Results for CN1C(=O)Nc2cccc3cccc1c23 ?
hgDAF-12 ag: -2; DAX1 inh-1: 4.4*; ssDAF-12 act: 0; hcDAF-12 act: 3; AHR act: 4; DAX1 inh-2: 0

Compound activity as filed in PubChem BioAssay.
